Measurements from the supplement of paper PMC11417369.
± gives the standard deviation of the averaged measurements. Whole data set: some 25,000 sequences, median “ln(normalized median fluorescence intensity)” near 8.9, cut for the highest 2% near 10. The entries come from a sample that favours the highest values as a whole.

Tested on: PfAP2-LT AP2 domain (GST-tagged)
Experiment: gcPBM binding intensity (ln(normalized median fluorescence intensity)); higher = stronger DNA binding
Method in brief: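 Plasmodium falciparum DNA-binding domains carrying a GST tag were expressed in E. coli and applied for 1 h, at about 25 μg on average, to an Agilent 4 × 180k array. The array held primer-extended double-stranded 36-bp intergenic genomic probes together with negative controls, and binding took place in 1× PBS with 1% milk, 0.2 mg/ml BSA, 0.5% salmon testes DNA and 0.03% Triton X-100. An Alexa488 anti-GST antibody detected bound protein, and the array was scanned at 488 nm. Binding intensity is taken as the highest Masliner-normalised natural-log median intensity across replicate spots of either probe orientation.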

| Sequence | gcPBM binding intensity (ln) |
| --- | --- |
| TTTATTAATAAACACACACACACACCCAAAATAAAA [CACACA_site7966] | 10.2 ± 0.18 |
| AAGATAATTACGCACACACACACACGCCCACAACTA [CACACA_site7255] | 10.4 ± 0.12 |
| ATTATCTTATGTTATTTATTTGTCCCACATTTGTTA [TGCATGCA_negctrl_site402] | 8.91 ± 0.46 |
| ATGAAAAAAAATAAAAAATATATATATATATATATA [CACACA_negctrl_site236] | 9.4 ± 0.4 |
| ATATAAGAAAAGCACACACACACAAAAAAAAAAAAA [CACACA_site2827] | 10.1 ± 0.42 |
| AATAATAACAAATGAACACACATATATATGAGCAAA [CACACA_site2121] | 9.13 ± 0.41 |
| TACTCAAAAATTAATTAGCATAATATATATAAAAAT [GTGCAC_negctrl_site613] | 8.49 ± 0.45 |
| AAAATCACAAAACACACACACACAAAAAAAAAAAAA [CACACA_site1443] | 9.49 ± 0.53 |
| ACCAAATCATATATAGCACACAAATTCTTTATTATT [CACACA_site8911] | 8.94 ± 0.38 |
| AATAAAAAGGAACACACACACACACGGATATAAATA [CACACA_site7658] | 10.3 ± 0.37 |
| TAAAATGTACAGGACGCACACACATATATATATATA [CACACA_site3673] | 9.92 ± 0.42 |
| TAAATTTTTATTTGTAGTACTATATATATATATATA [XGTACX_site1026] | 8.9 ± 0.12 |
| ATTATACACGCGCGCACACACAACAAAAAAAAAAAA [CACACA_site7630] | 9.43 ± 0.48 |
| CAAACAAACGGACACACACACACACCCAAAAATGAT [CACACA_site5363] | 10.1 ± 0.18 |
| CTTATATATACATATACACACACACCCATATATATA [CACACA_site8705] | 9.59 ± 0.13 |
| TGATAAGAAAAAGACTTTTCCTTCTTACTTTCTATG [CACACA_negctrl_site782] | 8.55 ± 0.59 |
| AAAAAAAAAAAAAACATACACACAAATATATACATA [CACACA_site4010] | 9.05 ± 0.45 |
| AAAAAAAAAAAACACACACACAAATACAAATACATA [CACACA_site415] | 9.99 ± 0.38 |
| ACATACACATATACATGTACATATATATATATATAT [XGTACX_site5082] | 9.68 ± 0.3 |
| ATTCAAATATTAAAAAGTACAAAAAAAAAACAAAAA [XGTACX_site1174] | 8.63 ± 0.5 |
| GATCCATTATTGATCCGTACTTATTCATGTTATATA [XGTACX_site5946] | 8.91 ± 0.51 |
| AATTATTTATTGAGAGTGCAACAAATTATTTCAAAT [GTGCAC_site9461] | 8.44 ± 0.49 |
| ACATATATATATAAATATATATATATATAAATATAT [CACACA_negctrl_site895] | 9.03 ± 0.28 |
| CCATAAAAAGGATACACACACACACCCACATATATA [CACACA_site903] | 10.1 ± 0.32 |
| CCCACTAAAAAACACACACACACACCCATATATATA [CACACA_site6140] | 10.31 ± 0.078 |

| Sequence | gcPBM binding intensity (ln) |
| --- | --- |
| CATATAAAAAGACACACACACACATATATATATATA [CACACA_site940] | 9.92 ± 0.31 |
| ACCCTATATGTAACTACACACCGCATATTGTTTACT [CACACA_site3071] | 9.46 ± 0.42 |
| ATTTATATGTAGATGTGTACTTAATTGTAATGTGTT [XGTACX_site6422] | 8.95 ± 0.45 |
| ATATCTATGTTTATCTCGAATAACTTAAAAAATTAT [CACACA_negctrl_site1131] | 8.45 ± 0.45 |
| ATATATATATAAATATGTACATATATACATATATAC [XGTACX_site2374] | 8.89 ± 0.23 |
| TCTCCTTGTTCCTTTTTTTTAAAAAAAAACATTAAA [CACACA_negctrl_site679] | 8.47 ± 0.52 |
| ACGTTACATACATATACACACACATATATATATATA [CACACA_site8203] | 9.93 ± 0.16 |
| GAATATTAAACAAACACACACACATATATATATATA [CACACA_site3382] | 10.1 ± 0.2 |
| TTTATATTGATATATACACACATATACATCCTATTT [CACACA_site7442] | 9.11 ± 0.42 |
| AAATAACATAATAAGGGTACATTAATTTCGATAATG [XGTACX_site835] | 8.77 ± 0.4 |
| GAATTATATACTTATTGTACAAAAAAAAAAAAAAAA [XGTACX_site3193] | 8.36 ± 0.4 |
| CGATTTTTTAAGTTTGTGCACTTAAAAACTATAACA | 8.53 ± 0.47 |
| GAATACACCACGCACACACACTTGAGAAAAAATAAA [CACACA_site7747] | 9.66 ± 0.47 |
| AAAGATAATATATGCACACATATAAATATATAAATA [CACACA_site3477] | 9.07 ± 0.43 |
| ATAAAACAAAAACACACACACATACACAAAAAAAAA [CACACA_site3848] | 10.1 ± 0.3 |
| AATAAATATATAAATACACACAAACATACAGATATA [CACACA_site6088] | 9.37 ± 0.35 |
| TATATACGCATTTTTATACACACTTGTTTTATAAAA [CACACA_site727] | 8.79 ± 0.35 |
| TTTATATTTAAATGCATGCACTTTCTATTTTTTTTT [GTGCAC_site9959] | 9.13 ± 0.53 |
| ATATATATATATATATGTACTCATATTTTATTATTT [XGTACX_site898] | 9.665 ± 0.078 |
| CACAAGAAAATTCACACACACACATATATATATATA [CACACA_site3880] | 10.2 ± 0.14 |
| AAAAAAAAAAAACACACACACATAGACCTCCAATAG [CACACA_site3562] | 9.77 ± 0.25 |
| CACAAACAAAGACACACACACACACGCACAAAAATG [CACACA_site7193] | 10.3 ± 0.21 |
| TTTATTTATTATTGTTGTACACTTTTTATAAAAAAA [XGTACX_site5114] | 8.57 ± 0.53 |
| AAACGTGCGTATATGTGTACGCATATATATATATAT [XGTACX_site5252] | 10.2 ± 0.34 |
| TATGTGCCAAAACACACACACATATATATATATATA [CACACA_site469] | 10.2 ± 0.2 |

| Sequence | gcPBM binding intensity (ln) |
| --- | --- |
| TATTTTAAAAAAAAAAGTACACATAATATATATAAC [XGTACX_site5416] | 8.57 ± 0.57 |
| AAATAAAACAAACACACACACACATACACAAAAAAA [CACACA_site3849] | 10.12 ± 0.035 |
| TATATACACCCACATACACACAAATAAAAAAACACC [CACACA_site3414] | 9.64 ± 0.31 |
| GACGACTATATTAATTGTACTCAATTTAAGCATAAT [XGTACX_site2750] | 8.72 ± 0.35 |
| TTTTATGCTCAATTATTAAGAAATACTTTTTCTTCC [XGTACX_negctrl_site208] | 8.45 ± 0.68 |
| GTTAATTTTTGTATAGTGCAAAAATATAATAGTATG | 8.64 ± 0.48 |
| CAACATATGCATATGTGTACATATTTTATTTTCAAC [XGTACX_site2237] | 8.82 ± 0.42 |
| ATGTAGATAAAACGTGTGCACATGTTTTTTGTTATT | 10.3 ± 0.2 |
| AAAACAAATAGACACGCACACAAAAAAAAAAAAAAA [CACACA_site801] | 9.38 ± 0.6 |
| CATATATACTCATACACACACACACCGACACAGACA [CACACA_site5026] | 9.84 ± 0.17 |
| ATATTTATATATATCATACACACTAATATGTATATT [CACACA_site3409] | 8.95 ± 0.42 |
| ACATTCTATATATACACACATACATAATAAAGAAAG [CACACA_site2771] | 9.05 ± 0.4 |
| AAAAAAAAAAGACACACACACACATACACATACATA [CACACA_site7362] | 9.97 ± 0.071 |
| TATATATACATATACACACACACACCCATATATATA [CACACA_site2246] | 10 ± 0.11 |
| GATGAAAATAGAAATACACACTAAAAAATAAAATTA [CACACA_site4764] | 8.85 ± 0.52 |
| TATGAAAAAAAAAAAAAAAAAAAAAAAAAAAAAAAA [XGTACX_negctrl_site587] | 8.02 ± 0.15 |
| AAGAACAGAACGTACACACACATATTTATATTTATA [CACACA_site7594] | 9.55 ± 0.3 |
| AAACATAAGAGACACACACACATATATAAATAAATA [CACACA_site7674] | 9.79 ± 0.38 |
| ATAAATATTGGGTGCACACACATAATATATATATAT [CACACA_site2272] | 9.59 ± 0.35 |
| CACAAAAGTAAGCACGCACACACAACCTGAAATAAA [CACACA_site166] | 9.59 ± 0.44 |
| TAAATAAATAAAAAAACACACATATAAATATAAATA [CACACA_site7815] | 8.9 ± 0.52 |
| TATATATGTTCAATATGTACATATATATAAGTGTAT [XGTACX_site5157] | 8.79 ± 0.41 |
| AAACAAAATGGTAACACACACATATATATATATATA [CACACA_site1939] | 10.09 ± 0.021 |
| AAAAGGAACAGACACACACACATATATATATATATA [CACACA_site3587] | 10.3 ± 0.29 |
| ATAATACATACATACATACACACATATATATATATT [CACACA_site3576] | 9.29 ± 0.38 |

| Sequence | gcPBM binding intensity (ln) |
| --- | --- |
| CACTAAAAGAAACACACACACACACCCATATATATA [CACACA_site4151] | 10.2 ± 0.23 |
| AAATATATATATATATATATATATGTGTGTGTATAT [GTGCAC_negctrl_site1] | 9.79 ± 0.45 |
| TCAAAGCACCCATACACACACATATATATATATATA [CACACA_site4317] | 10.2 ± 0.18 |
| AGATATAAGAAAAGCACACACACACCCAAAAAAAAA [CACACA_site2826] | 10.2 ± 0.18 |
| CTGAGGAAGCTAATTACACACATGCATATTTTTTTT [CACACA_site2177] | 9.08 ± 0.28 |
| TTTTTTATATATGTGTGTGTGTGTGTGTCAAGTTTA [GTGCAC_negctrl_site460] | 10.3 ± 0.24 |
| GTTTGATTAAACTTGACACACATATATATAAATATA [CACACA_site1784] | 8.71 ± 0.44 |
| TTTTCTATATAGTGTTGTACATTATTGTGTAAAAAT [XGTACX_site3223] | 8.7 ± 0.46 |
| AAAAAAAAAAAACATACACACAAATAAATACATACA [CACACA_site6073] | 9.23 ± 0.36 |
| ATACTAAAAAGTATCTGTACTTATTTTAAAAATAAA [XGTACX_site4116] | 8.19 ± 0.53 |
| ACAAATAAATAAAAAACACACACAAATAAATAAATA [CACACA_site8708] | 9.57 ± 0.38 |
| TGAACTCATAGGAAAACACACATATGTGCAATATAT [CACACA_site6231] | 9.12 ± 0.36 |
| AACATAATAAAAAAACGTACATAATTTTATATACAT [XGTACX_site6602] | 8.87 ± 0.41 |
| TCTTTGAATTTTTTAACACACACATGGGTGGATATA [CACACA_site8474] | 9.04 ± 0.38 |
| CAAGAAAATGGACACACACACATATATATATATATA [CACACA_site6010] | 10.37 ± 0.092 |
| TTTTTCTAATTATGCACACATATCAAAATATTCAAT [CACACA_site2749] | 8.79 ± 0.46 |
| TCTATACCTATTCTTACACACATATGTATAAATATA [CACACA_site6407] | 9.04 ± 0.36 |
| AAATAAATAAAAAACACACACAAATAAATAAATATA [CACACA_site2249] | 9.46 ± 0.39 |
| AAAAAAAACGGACACACACACATAAATATATATAAA [CACACA_site4260] | 9.86 ± 0.34 |
| TTTATTCTTGAGTATTGTACATATGTGTTTGTATAT [XGTACX_site5706] | 8.93 ± 0.45 |
| CATACACCCAGACACACACACATATATATATATATA [CACACA_site634] | 10.3 ± 0.17 |
| TAAAAGTTAATATAAACACACAAAAATTAATAAATA [CACACA_site6316] | 8.73 ± 0.45 |
| TTTTTTTTTTTGTGGGTGCGTTTATAAAAACAGGAA | 8.42 ± 0.33 |
